Experimental data published in the supplement of paper PMC8975748.
Structures can show the parent of a compound that is named as a salt. ± gives the standard deviation of the averaged measurements.

Experiments:
[1] = test system: Saccharomyces cerevisiae BY4741 SeMeCo community; assay: mean cell size (pixel area) (pixels); higher = larger cells; details: 10 µM; 24 h; SM minimal medium
Summary of the method: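 In this assay, mean cell pixel area per well was obtained from automated confocal images of paraformaldehyde-fixed yeast analysed in Harmony. The cells were a Saccharomyces cerevisiae BY4741 community with four plasmids, each complementing one auxotrophy and carrying a fluorescent marker, grown for 24 h in SM medium with drug at a final 10 µM in 384-well plates. Values are averaged across 3 replicates. Same SeMeCo high-content imaging drug screen: Selleck FDA-approved drugs at 10 µM, 24 h in SM medium, 384-well plates, 3 replicates.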

[2] = test system: Saccharomyces cerevisiae BY4741 SeMeCo community; assay: z-score of prototroph abundance vs DMSO median; higher = larger share of this subpopulation than in DMSO controls; details: 10 µM; 24 h; SM minimal medium; subpopulation (auxotrophy): Prototroph
Summary of the method: (§1)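 Four plasmids, each restoring a single auxotrophy and encoding a distinct fluorescent protein, were carried by a Saccharomyces cerevisiae BY4741 community. After overnight growth to OD600 1.0 and dilution to 0.3, 70 µl per well was grown for 24 h in minimal SM medium on 384-well plates acoustically predosed with library drugs at 10 µM final. Following paraformaldehyde fixation, automated confocal microscopy was used, with single-auxotroph fluorescent strains defining thresholds and autofluorescence correction. Subpopulation abundance was then scored as a z-score against the vehicle-well median.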

[3] = test system: Saccharomyces cerevisiae BY4741 SeMeCo community; assay: z-score of subpopulation abundance vs DMSO median, subpopulation auxotrophic for M; higher = larger share of this subpopulation than in DMSO controls; details: 10 µM; 24 h; SM minimal medium; subpopulation (auxotrophy): M
Summary of the method: as §1

[4] = test system: Saccharomyces cerevisiae BY4741 SeMeCo community; assay: z-score of subpopulation abundance vs DMSO median, subpopulation auxotrophic for L; higher = larger share of this subpopulation than in DMSO controls; details: 10 µM; 24 h; SM minimal medium; subpopulation (auxotrophy): L
Summary of the method: as §1

[5] = test system: Saccharomyces cerevisiae BY4741 SeMeCo community; assay: z-score of subpopulation abundance vs DMSO median, subpopulation auxotrophic for H; higher = larger share of this subpopulation than in DMSO controls; details: 10 µM; 24 h; SM minimal medium; subpopulation (auxotrophy): H
Summary of the method: as §1

[6] = test system: Saccharomyces cerevisiae BY4741 SeMeCo community; assay: z-score of subpopulation abundance vs DMSO median, subpopulation auxotrophic for LM; higher = larger share of this subpopulation than in DMSO controls; details: 10 µM; 24 h; SM minimal medium; subpopulation (auxotrophy): LM
Summary of the method: as §1

[7] = test system: Saccharomyces cerevisiae BY4741 SeMeCo community; assay: z-score of subpopulation abundance vs DMSO median, subpopulation auxotrophic for HM; higher = larger share of this subpopulation than in DMSO controls; details: 10 µM; 24 h; SM minimal medium; subpopulation (auxotrophy): HM
Summary of the method: as §1

[8] = test system: Saccharomyces cerevisiae BY4741 SeMeCo community; assay: z-score of subpopulation abundance vs DMSO median, subpopulation auxotrophic for HU; higher = larger share of this subpopulation than in DMSO controls; details: 10 µM; 24 h; SM minimal medium; subpopulation (auxotrophy): HU
Summary of the method: as §1

[9] = test system: Saccharomyces cerevisiae BY4741 SeMeCo community; assay: z-score of subpopulation abundance vs DMSO median, subpopulation auxotrophic for UM; higher = larger share of this subpopulation than in DMSO controls; details: 10 µM; 24 h; SM minimal medium; subpopulation (auxotrophy): UM
Summary of the method: as §1

[10] = test system: Saccharomyces cerevisiae BY4741 SeMeCo community; assay: z-score of subpopulation abundance vs DMSO median, subpopulation auxotrophic for HL; higher = larger share of this subpopulation than in DMSO controls; details: 10 µM; 24 h; SM minimal medium; subpopulation (auxotrophy): HL
Summary of the method: as §1

[11] = test system: Saccharomyces cerevisiae BY4741 SeMeCo community; assay: z-score of subpopulation abundance vs DMSO median, subpopulation auxotrophic for HLU; higher = larger share of this subpopulation than in DMSO controls; details: 10 µM; 24 h; SM minimal medium; subpopulation (auxotrophy): HLU
Summary of the method: as §1

[12] = test system: Saccharomyces cerevisiae BY4741 SeMeCo community; assay: z-score of subpopulation abundance vs DMSO median, subpopulation auxotrophic for HLM; higher = larger share of this subpopulation than in DMSO controls; details: 10 µM; 24 h; SM minimal medium; subpopulation (auxotrophy): HLM
Summary of the method: as §1

[13] = test system: Saccharomyces cerevisiae BY4741 SeMeCo community; assay: z-score of subpopulation abundance vs DMSO median, subpopulation auxotrophic for HUM; higher = larger share of this subpopulation than in DMSO controls; details: 10 µM; 24 h; SM minimal medium; subpopulation (auxotrophy): HUM
Summary of the method: as §1

[14] = test system: Saccharomyces cerevisiae BY4741 SeMeCo community; assay: z-score of subpopulation abundance vs DMSO median, subpopulation auxotrophic for LUM; higher = larger share of this subpopulation than in DMSO controls; details: 10 µM; 24 h; SM minimal medium; subpopulation (auxotrophy): LUM
Summary of the method: as §1

[15] = test system: Saccharomyces cerevisiae BY4741 SeMeCo community; assay: z-score of subpopulation abundance vs DMSO median, subpopulation auxotrophic for HLUM; higher = larger share of this subpopulation than in DMSO controls; details: 10 µM; 24 h; SM minimal medium; subpopulation (auxotrophy): HLUM
Summary of the method: as §1

[16] = test system: Saccharomyces cerevisiae BY4741 SeMeCo community; assay: z-score of subpopulation abundance vs DMSO median, subpopulation auxotrophic for U; higher = larger share of this subpopulation than in DMSO controls; details: 10 µM; 24 h; SM minimal medium; subpopulation (auxotrophy): U
Summary of the method: as §1

| SMILES | mean cell size [1] | z-score of prototroph abundance [2] | z-score of subpopulation abundance [3] | z-score of subpopulation abundance [4] | z-score of subpopulation abundance [5] | z-score of subpopulation abundance [6] | z-score of subpopulation abundance [7] | z-score of subpopulation abundance [8] | z-score of subpopulation abundance [9] | z-score of subpopulation abundance [10] | z-score of subpopulation abundance [11] | z-score of subpopulation abundance [12] | z-score of subpopulation abundance [13] | z-score of subpopulation abundance [14] | z-score of subpopulation abundance [15] | z-score of subpopulation abundance [16] |
| --- | --- | --- | --- | --- | --- | --- | --- | --- | --- | --- | --- | --- | --- | --- | --- | --- |
| CC/C=C(\C(=O)N[C@@H]1C(=O)N2C(C(=O)OCOC(=O)C(C)(C)C)=C(COC(N)=O)CS[C@H]12)c1csc(N)n1 [Cefcapene Pivoxil Hydrochloride] | 12.3 ± 0.31 | -1.27 | 0.11 | 0.38 | 1.15 | 0.55 | 1.27 | 1 | 0.67 | 0.18 | -0.22 | 0.64 | 1.18 | 0.63 | 0.1 |  |
| COc1ccnc(C[S+]([O-])c2nc3cc(-n4cccc4)ccc3[nH]2)c1C (stereo not given) [Ilaprazole sodium] | 12.7 ± 0.23 | -0.81 | 1.1 | 1.32 | 5.12 | 1.43 |  | -0.9 | -1.01 | 6.22 | 2.72 | 3.01 | 0.43 |  |  | -1.54 |
| C[C@]1(COc2ccc(N3CCC(Oc4ccc(OC(F)(F)F)cc4)CC3)cc2)Cn2cc([N+](=O)[O-])nc2O1 [Delamanid] | 12.1 ± 0.19 |  | -0.38 | 1.53 | 0.86 | 0.45 | 0 | -0.43 | -0.53 | 0.9 | 0.12 | 0.05 | -0.19 | 0.42 | 0.08 | -0.77 |
| O=C(c1ccc(F)cc1)C1CCN(CCn2c(=O)[nH]c3ccccc3c2=O)CC1 [Ketanserin] | 12.33 ± 0.039 | 0.15 | 0.03 | -0.47 |  | 0.46 | -0.51 |  | -0.54 | 0.13 | 0.14 | -0.05 | -0.47 | -0.27 | 0.5 | 0.03 |
| Cn1cc(C(=O)[C@@H]2CCc3[nH]cnc3C2)c2ccccc21 [Ramosetron Hydrochloride] |  | -0.53 | 0.56 | -0.44 | -0.29 | 0.12 | 0.78 | -0.53 | 0.33 | -0.22 | 0.86 | 1.18 | -0.01 | 0.32 | 0.88 | 0.51 |
| CO[C@@]1(NC(=O)Cc2cccs2)C(=O)N2C(C(=O)O)=C(COC(N)=O)CS[C@@H]21 [Cefoxitin sodium] | 12.5 ± 0.3 | 1.38 | -0.16 |  |  | -1.09 | 0.04 | -0.94 |  | -0.41 | -1.19 | -0.9 | -1.19 | -0.95 | -0.41 | -0.18 |
| CC[C@H]1OC(=O)C[C@@H](O)[C@H](C)[C@@H](O[C@@H]2O[C@H](C)[C@@H](O[C@H]3C[C@@](C)(O)[C@@H](O)[C@H](C)O3)[C@H](N(C)C)[C@H]2O)[C@@H](CC=O)C[C@@H](C)C(=O)/C=C/C(C)=C/[C@@H]1CO[C@@H]1O[C@H](C)[C@@H](O)[C@@H](OC)[C@H]1OC [Tylosin] | 12.16 ± 0.07 | -1.25 | -0.28 | 1.29 | 2.22 | 1.45 | 0.74 | 0.26 | 0.88 | 2.73 | 0.34 | 0.99 |  | 1.17 | 0.01 | 0.25 |
